Screens from PubChem.
HIF-2a block = HIF-2a reporter inhibitors, primary screen, luminescence, 786-0 RCC cells; 786-0 RCC cells HIF-2a reporter, luciferase luminescence, overnight; inhibition, % at 18.8 µM; 360,000 tested, 0.72% active; AID 624352, 2012;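 active = inhibition of the luminescence signal of 40% or more relative to plate controls, in a single-dose primary screen at 18.75 µM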
KKLEB cytotox = cytotoxicity in KKLEB CF airway cells, primary screen, cytotoxicity control for CF NF-kB inhibitor project, cell-based, uHTS, fluorescence assay plates | AID 602141, 2011 | 360,000 tested, 0.36% active | KKLEB CF airway cells viability, ATPlite luminescence, overnight; hits give low values; cells stimulated with P. aeruginosa culture filtrate | activity change (cytotoxicity), % at 5 µM;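 active = corrected activity change at or below -50% at 5 µM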
CF NFkB inh = inhibitors of PAF-induced NF-kB signaling, primary screen, cell-based, GFP fluorescence, uHTS. KKLEB NF-kB-GFP reporter, GFP fluorescence overnight. inhibition, % at 5 µM. 360,000 tested, 0.86% active. AID 588850, 2011;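 active = at least 50% inhibition at 5 µM, scaled per plate between neutral and stimulator controls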;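 also: PAF is a Pseudomonas aeruginosa culture filtrate used as stimulus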
Shn3 3UTR inh = reduction of Shn3 3'UTR firefly luciferase signal, primary screen, Schnurri-3 inhibitor project, cell-based, Clone20 osteoblasts, set 2 | inhibition, % at 12.5 µM | 360,000 tested, 0.52% active | Clone20 osteoblast Shn3 3'UTR firefly luciferase, 24 h;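 active = mean inhibition of at least 75% with every replicate also reaching 75%; inconclusive = mean inhibition at least 75% but some replicate below; inactive = mean inhibition below 75%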
Peg3 promoter = Peg3 promoter-driven luciferase inhibitors, primary screen, cell-based, HeLa, luciferase luminescence; HeLa PEG-Prom luciferase reporter, overnight; 360,000 tested, 1.7% active; inhibition, % at 20 µM;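 active = inhibition of at least 50% at 20 µM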
Numbers stand for hits; ! = not confirmed by another sample. In the library only some 2.6% were active in any assay of this set; here they are far more common.

`COC(=O)C1=C(C)N(Cc2ccccc2)C(=NCc2ccccc2)N[C@H]1c1ccccc1` gave HIF-2a block inactive, KKLEB cytotox inactive, CF NFkB inh inactive, Shn3 3UTR inh inactive and Peg3 promoter 92.
O=C(Nc1ccccc1)C1Cc2c(-c3ccc4c(c3)OCO4)ccnc2O1 (stereo not drawn) was read as HIF-2a block inactive, KKLEB cytotox inactive, CF NFkB inh inactive, Shn3 3UTR inh inactive and Peg3 promoter inactive.
Screening NC(Cc1ccc(C(F)(F)F)cc1)c1csc(Nc2nccc(C(F)(F)F)n2)n1 (stereo not drawn) returned HIF-2a block inactive, KKLEB cytotox inactive, CF NFkB inh inactive, Shn3 3UTR inh inactive and Peg3 promoter 92.
Screening O=C1C(O)CC2c3ccccc3CC3(CCCC3)N12 (stereo not drawn) returned HIF-2a block inactive, KKLEB cytotox inactive, CF NFkB inh inactive, Shn3 3UTR inh inactive and Peg3 promoter inactive.
For O=C(Cc1ccccc1)Nc1cccc(N2C(=O)C=CC2=O)c1 the results were HIF-2a block inactive, KKLEB cytotox inactive, CF NFkB inh 52.0, Shn3 3UTR inh inactive and Peg3 promoter 96.3.
For CCCCCCCNC(=O)C1(CC2CC(c3ccc(Cl)cc3)=NO2)CCN(C(=O)Cc2ccc(F)cc2)CC1 (stereo not drawn) the results were HIF-2a block inactive, KKLEB cytotox inactive, CF NFkB inh inactive, Shn3 3UTR inh inactive and Peg3 promoter inactive.
CN1CCN(c2ccc(NC(=O)c3ccc(-c4ccc(Cl)cc4)o3)cc2)CC1 was read as HIF-2a block inactive, KKLEB cytotox inactive, CF NFkB inh inactive, Shn3 3UTR inh inactive and Peg3 promoter 98.
For Cn1cnc([N+](=O)[O-])c1S(=O)(=O)c1ccc(Cl)cc1 the results were HIF-2a block inactive, KKLEB cytotox inactive, CF NFkB inh inactive, Shn3 3UTR inh inactive and Peg3 promoter 104.
`COc1ccc(-c2cc3ccccc3n2CC(O)CN2CCCCC2)cc1` (stereo not drawn) gave HIF-2a block inactive, KKLEB cytotox inactive, CF NFkB inh inactive, Shn3 3UTR inh inactive and Peg3 promoter inactive.
For CCCCCCSc1cccc(-c2nc3ccccn3c2NCc2ccccc2)c1 the results were HIF-2a block inactive, KKLEB cytotox inactive, CF NFkB inh inactive, Shn3 3UTR inh inactive and Peg3 promoter 73.7.
C[C@@H]1CN([C@H](C)CO)C(=O)c2c(c3ccccc3n2C)-c2ccccc2CO[C@H]1CN(C)Cc1ccc(C(F)(F)F)cc1 was read as HIF-2a block inactive, KKLEB cytotox inactive, CF NFkB inh inactive, Shn3 3UTR inh inactive and Peg3 promoter 58.8.
For O=C(Nc1ccccc1Cl)c1cc(C2CCCN(S(=O)(=O)c3cccs3)C2)on1 (stereo not drawn) the results were HIF-2a block inactive, KKLEB cytotox inactive, CF NFkB inh inactive, Shn3 3UTR inh inactive and Peg3 promoter inactive.
Cc1nc2ccc(Br)cn2c1C(=O)N/N=C\c1ccccc1Cl was read as HIF-2a block inactive, KKLEB cytotox inactive, CF NFkB inh inactive, Shn3 3UTR inh inactive and Peg3 promoter inactive.
Screening CNc1ccc(Br)cc(C(=O)/C=C/c2ccc(Cl)cc2Cl)c1=O returned HIF-2a block inactive, KKLEB cytotox inactive, CF NFkB inh inactive, Shn3 3UTR inh inactive and Peg3 promoter 62.
For COc1ccc2[nH]c(C(=O)N/N=C/c3ccccc3OC)cc2c1 the results were HIF-2a block inactive, KKLEB cytotox inactive, CF NFkB inh inactive, Shn3 3UTR inh inactive and Peg3 promoter inactive.
`CCCc1[nH]nc2c1C(c1ccc(O)cc1OCC)C(C#N)=C(N)O2` (stereo not drawn) gave HIF-2a block inactive, KKLEB cytotox inactive, CF NFkB inh inactive, Shn3 3UTR inh inactive and Peg3 promoter inactive.
C=C1CCC[C@]2(C)C[C@H]3OC(=O)C(CN[C@@H](C)c4ccccc4)[C@H]3CC12 (stereo partly drawn) was read as HIF-2a block inactive, KKLEB cytotox inactive, CF NFkB inh inactive, Shn3 3UTR inh inactive and Peg3 promoter inactive.
Screening COc1ccc(/C=C/c2c(-c3ccc(OC)cc3)oc3ccc(-c4ccc(OC)cc4)cc23)cc1 returned HIF-2a block inactive, KKLEB cytotox inactive, CF NFkB inh inactive, Shn3 3UTR inh inactive and Peg3 promoter inactive.
O=C(CSc1nnc(COc2ccccc2)n1-c1ccccc1)c1cccs1 was read as HIF-2a block inactive, KKLEB cytotox inactive, CF NFkB inh inactive, Shn3 3UTR inh inactive and Peg3 promoter inactive.
`O=c1c2ccccc2nc(COc2ccccc2)n1/N=C/c1cn[nH]c1-c1ccccc1` gave HIF-2a block inactive, KKLEB cytotox inactive, CF NFkB inh inactive, Shn3 3UTR inh inactive and Peg3 promoter inactive.
Screening N#CNC(=Nc1cccc(F)c1)SCc1ccccc1F returned HIF-2a block inactive, KKLEB cytotox inactive, CF NFkB inh inactive, Shn3 3UTR inh inactive and Peg3 promoter 73.8.
For CC(NCC(O)COCCC12CC3CC(CC(C3)C1)C2)c1ccccc1 (stereo not drawn) the results were HIF-2a block inactive, KKLEB cytotox inactive, CF NFkB inh inactive, Shn3 3UTR inh inactive and Peg3 promoter 104.
COc1ccc2c(c1)c(C(=O)O)c(C)n2-c1ccccc1 was read as HIF-2a block inactive, KKLEB cytotox inactive, CF NFkB inh inactive, Shn3 3UTR inh inactive and Peg3 promoter inactive.
`NC(c1csc(NC(=O)Nc2ccc(OC(F)(F)F)cc2)n1)C1CCCCC1` (stereo not drawn) gave HIF-2a block inactive, KKLEB cytotox -65.2, CF NFkB inh 68.7, Shn3 3UTR inh inactive and Peg3 promoter 100.3.
`O=C(N/N=C/c1c(O)ccc2ccccc12)c1cccnc1` gave HIF-2a block inactive, KKLEB cytotox inactive, CF NFkB inh inactive, Shn3 3UTR inh inactive and Peg3 promoter 51.8.
`CCOC1=C2[C@H](c3ccccc3)N(S(=O)(=O)c3ccc(C)cc3)C(C(C)(C)C)[C@H]2C(C#N)(C#N)C(C#N)(C#N)C1` (stereo partly drawn) gave HIF-2a block 49.0, KKLEB cytotox inactive, CF NFkB inh 67.4, Shn3 3UTR inh 86.9 and Peg3 promoter 77.9.
Cc1noc(C)c1S(=O)(=O)N(C)C[C@@H]1OCc2cnnn2CCCC(=O)N([C@H](C)CO)C[C@@H]1C was read as HIF-2a block inactive, KKLEB cytotox inactive, CF NFkB inh inactive, Shn3 3UTR inh inactive and Peg3 promoter inactive.
O=C(OCC(=O)N1CCOCC1)c1ccc(Cl)c(S(=O)(=O)N2CCc3ccccc32)c1 was read as HIF-2a block inactive, KKLEB cytotox inactive, CF NFkB inh inactive, Shn3 3UTR inh inactive and Peg3 promoter inactive.
CCC(C)[C@H](NC(=O)[C@@H]1Cc2ccccc2CN1C(=O)OC(C)(C)C)C(=O)NCC1CCC(C(=O)O)CC1 (stereo partly drawn) was read as HIF-2a block inactive, KKLEB cytotox inactive, CF NFkB inh inactive, Shn3 3UTR inh inactive and Peg3 promoter inactive.
CCC(C)c1ccc(C(C)NC(=S)NCc2ccc(F)cc2)cc1 (stereo not drawn) was read as HIF-2a block inactive, KKLEB cytotox inactive, CF NFkB inh inactive, Shn3 3UTR inh inactive and Peg3 promoter 51.1.
COC(=O)c1c(NC(=O)c2ccc(OC(C)C)cc2)sc2c1CC(C)(C)NC2(C)C was read as HIF-2a block inactive, KKLEB cytotox inactive, CF NFkB inh inactive, Shn3 3UTR inh inactive and Peg3 promoter 98.
For COc1ccc(N2CCN(c3nc(NCCc4ccc(OC)c(OC)c4)nc(OC)n3)CC2)cc1 the results were HIF-2a block inactive, KKLEB cytotox inactive, CF NFkB inh inactive, Shn3 3UTR inh inactive and Peg3 promoter 66.6.
For Cc1ccc(NC(=O)CCc2nc3ccccc3c(=O)[nH]2)cc1S(=O)(=O)N1CCOCC1 the results were HIF-2a block inactive, KKLEB cytotox inactive, CF NFkB inh inactive, Shn3 3UTR inh inactive and Peg3 promoter inactive.
